According to PubChem BioAssay AID1159580 (chemical genetic matrix, 2015):
Among all 5,500 compounds or so, about 2,000 (36%) were called active. Not shown: some 18% with an inconclusive outcome. No stated cut-off is given here; in the data, active means normalized growth mostly below about 0.91 (no sharp cut-off); inconclusive means no clear call, values can overlap the other calls; inactive means mostly above about 0.92. The list shows a part of the results.

Experiment: chemical genetic growth profiling, strain panel (AID 1159580);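 further: tested at 20 µM; growth read once vehicle control cultures reached saturation at 30 °C; 1 = growth at the plate median or of vehicle wells; lower values mean less growth of the strain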
Conditions: S. cerevisiae deletion strains, growth OD

Measured: normalized growth

O=c1ccc2ccc(O)cc2o1
inactive: locus YAL021C, strain ccr4, hits give low values 1.05 | locus YAL026C, strain drs2, hits give low values 0.984 | locus YAL030W, strain snc1, hits give low values 0.999 | locus YBL061C, strain skt5, hits give low values 0.991 | locus YBR009C, strain hhf1, hits give low values 1.01 | locus YBR023C, strain chs3, hits give low values 1.01 | locus YBR171W, strain sec66, hits give low values 0.987 | locus YBR231C, strain swc5, hits give low values 0.976 | locus YBR279W, strain paf1, hits give low values 1.01 | locus YCL011C, strain gbp2, hits give low values 1.01 | locus YCL016C, strain dcc1, hits give low values 1.02 | locus YCL069W, strain vba3, hits give low values 0.996 | locus YCR088W, strain abp1, hits give low values 0.996 | locus YDL005C, strain med2, hits give low values 0.981 | locus YDL040C, strain nat1, hits give low values 0.988 | locus YDR001C, strain nth1, hits give low values 0.988 | locus YDR069C, strain doa4, hits give low values 0.993 | locus YDR137W, strain rgp1, hits give low values 1.02 | locus YDR159W, strain sac3, hits give low values 0.972 | locus YDR195W, strain ref2 0.942 | locus YDR297W, strain sur2, hits give low values 0.986 | locus YDR334W, strain swr1, hits give low values 0.985 | locus YDR335W, strain msn5, hits give low values 1 | locus YDR392W, strain spt3, hits give low values 0.96 | locus YEL003W, strain gim4, hits give low values 0.988 | locus YEL037C, strain rad23, hits give low values 0.985 | locus YEL061C, strain CIN8 (second series), hits give low values 0.989 | locus YER015W, strain faa2, hits give low values 1.01 | locus YER016W, strain bim1, hits give low values 0.996 | locus YER111C, strain swi4, hits give low values 0.981 | locus YER155C, strain BEM2 (second series), hits give low values 0.986 | locus YFR010W, strain ubp6, hits give low values 0.976 | locus YGL167C, strain pmr1, hits give low values 0.99 | locus YGL173C, strain kem1, hits give low values 0.988 | locus YGL227W, strain vid30, hits give low values 0.983 | locus YGL240W, strain doc1, hits give low values 0.976 | locus YGL253W, strain hxk2, hits give low values 0.972 | locus YHR013C, strain ard1, hits give low values 0.997 | locus YHR027C, strain rpn1, hits give low values 0.981 | locus YHR142W, strain chs7, hits give low values 1.01 | locus YJL092W, strain hpr5, hits give low values 0.994 | locus YJL095W, strain BCK1 (second series), hits give low values 1 | locus YJL115W, strain asf1, hits give low values 0.985 | locus YJL129C, strain trk1, hits give low values 0.972 | locus YJL154C, strain vps35, hits give low values 0.988 | locus YJL164C, strain tpk1, hits give low values 1.01 | locus YJL166W, strain qcr8, hits give low values 1 | locus YKL160W, strain elf1, hits give low values 1.01 | locus YKR026C, strain gcn3, hits give low values 0.991 | locus YKR091W, strain srl3, hits give low values 0.992 | locus YLL001W, strain dnm1, hits give low values 1.01 | locus YLL026W, hits give low values 1 | locus YLL041C, strain sdh2, hits give low values 0.992 | locus YLR027C, strain aat2, hits give low values 1.01 | locus YLR221C, strain rsa3, hits give low values 0.98 | locus YLR258W, strain gsy2, hits give low values 1.03 | locus YLR262C, strain YPT6 (second series), hits give low values 1.01 | locus YLR320W, strain mms22, hits give low values 0.975 | locus YLR342W, strain FKS1, hits give low values 1 | locus YLR357W, strain rsc2, hits give low values 0.996 | locus YLR370C, strain arc18, hits give low values 1 | locus YLR384C, strain iki3, hits give low values 0.988 | locus YML120C, strain ndi1, hits give low values 1.01 | locus YMR058W, strain fet3, hits give low values 0.99 | locus YMR125W, strain sto1, hits give low values 1.01 | locus YMR129W, hits give low values 0.993 | locus YMR205C, strain PFK2, hits give low values 1.02 | locus YMR231W, strain pep5, hits give low values 0.982 | locus YNL071W, strain lat1, hits give low values 1 | locus YNL209W, strain ssb2, hits give low values 1.01 | locus YNL248C, strain rpa49, hits give low values 0.999 | locus YNL322C, strain KRE1 (second series), hits give low values 0.996 | locus YNR049C, strain mso1, hits give low values 0.979 | locus YOR001W, strain rrp6, hits give low values 0.931 | locus YOR070C, strain gyp1, hits give low values 0.999 | locus YOR080W, strain dia2, hits give low values 0.992 | locus YOR083W, strain WHI5, hits give low values 1.03 | locus YOR106W, strain vam3, hits give low values 1.03 | locus YOR265W, strain rbl2, hits give low values 0.994 | locus YOR270C, strain vph1, hits give low values 0.985 | locus YOR290C, strain snf2, hits give low values 1 | locus YPL051W, strain arl3, hits give low values 0.997 | locus YPL078C, strain atp4, hits give low values 1.01 | locus YPL106C, strain sse1, hits give low values 1.03 | locus YPL240C, strain hsp82, hits give low values 0.998
